A selection: hits, their analogues and other compounds. The true share with any hit is near 3.1%.
PAFAH1B3 FP inh: PAFAH1B3 enzyme inhibitors, primary screen, biochemical, fluorescence polarization, human; Platelet-activating factor acetylhydrolase IB subunit alpha1 (Homo sapiens), Q15102; recombinant PAFAH1B3, FP-rhodamine probe; inhibition, % at 3.39 µM; 340,000 tested, 0.28% active;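 active means inhibition above the screen-wide average of all tested compounds plus 3 SD, cut at about 25% in these data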;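 further: 0% = enzyme with DMSO only and 100% = wells lacking PAFAH1B3 protein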
Target sequence (Q15102 whole entry, looked up): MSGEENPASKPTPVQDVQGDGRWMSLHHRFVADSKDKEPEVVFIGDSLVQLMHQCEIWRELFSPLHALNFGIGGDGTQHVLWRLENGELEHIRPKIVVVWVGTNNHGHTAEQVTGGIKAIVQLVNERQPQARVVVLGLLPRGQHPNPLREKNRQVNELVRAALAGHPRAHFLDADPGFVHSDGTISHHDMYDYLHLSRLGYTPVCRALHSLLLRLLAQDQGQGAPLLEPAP
pPAFAH FP inh: pPAFAH enzyme inhibitors, primary screen, biochemical, fluorescence polarization, human. Platelet-activating factor acetylhydrolase (Homo sapiens), Q13093. recombinant pPAFAH, FP-rhodamine probe fluorescence polarization. inhibition, % at 3.39 µM. 330,000 tested, 1.5% active. AID 463082, 2010;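 active means inhibition above the mean inhibition across the screen plus 3 SD, cut at about 25% in these data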;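 further: inhibitors block binding of the rhodamine activity-based probe so polarization drops; 0% = enzyme with DMSO and 100% = wells lacking pPAFAH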
PAFAH1B2 inh: PAFAH1B2 enzyme inhibitors, primary screen, biochemical, fluorescence polarization, human; Platelet-activating factor acetylhydrolase IB subunit alpha2 (Homo sapiens), P68402; recombinant PAFAH1B2, FP-rhodamine activity probe; inhibition, % at 3.39 µM; 340,000 tested, 1.2% active;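 active means inhibition above the mean of all tested compounds plus 3 SD, cut at about 24% in these data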;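 further: 0% = enzyme with DMSO and 100% = wells lacking PAFAH1B2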
Target sequence (P68402 whole entry, looked up): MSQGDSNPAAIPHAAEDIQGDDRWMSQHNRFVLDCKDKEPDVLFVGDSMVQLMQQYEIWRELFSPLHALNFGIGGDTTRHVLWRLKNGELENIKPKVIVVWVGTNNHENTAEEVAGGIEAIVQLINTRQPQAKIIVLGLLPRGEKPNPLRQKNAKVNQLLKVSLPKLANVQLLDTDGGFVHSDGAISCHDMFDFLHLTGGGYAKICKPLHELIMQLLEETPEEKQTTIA
PAFAH2 inh: PAFAH2 enzyme inhibitors, primary screen, biochemical, fluorescence polarization, human; recombinant PAFAH2, FP-rhodamine activity probe; inhibition, % at 3.39 µM; 340,000 tested, 0.99% active;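 active means inhibition above the mean over all tested compounds plus 3 SD, cut at about 30% in these data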;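 further: inhibitors block probe labeling of enzyme so polarization drops; 0% = enzyme with DMSO and 100% = wells lacking PAFAH2 protein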
Rin1-Abl PPI inh: inhibitors of Rin1-Abl protein binding, primary screen, biochemical, TR-FRET; inhibition, % at 7.35 µM; Tyrosine-protein kinase ABL1 (Homo sapiens) + Ras and Rab interactor 1 (Homo sapiens), …; 360,000 tested, 0.4% active; in the data active means inhibition above about 5%, passing the limit was not always enough
E coli Lon inh: inhibitors of E. coli Lon protease, primary screen, biochemical, fluorescence polarization; P0A9M0; purified E. coli Lon protease; inhibition, % at 7.94 µM; 360,000 tested, 0.42% active; in the data active means inhibition above about 13%, passing the limit was not always enough;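 further: 0% = enzyme with probe and DMSO and 100% = no enzyme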
pPAFAH FP conf: pPAFAH (PLA2G7) enzyme inhibitors, confirmation, biochemical, fluorescence polarization, human; AID 463230, 2010; recombinant pPAFAH, FP-Rh probe fluorescence polarization; shares compounds with pPAFAH FP inh; inhibition, % at 3.39 µM; 2,300 tested, 72% active;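 active means mean inhibition of the triplicate above the hit cutoff set for the earlier primary screen, cut at about 25% in these data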;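 further: 0% = enzyme with DMSO and 100% = wells lacking pPAFAH enzyme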
An asterisk follows results filed as active; i = inactive; · = no result shown.

SMILES	PAFAH1B3 FP inh	pPAFAH FP inh	PAFAH1B2 inh	PAFAH2 inh	Rin1-Abl PPI inh	E coli Lon inh	pPAFAH FP conf
Cc1c(Cl)cccc1NS(=O)(=O)c1ccc2c(c1)C1C=CCC1C(c1ccc(C(=O)O)cc1)N2 (stereo unspecified)	37*	92*	30*	60*	9.2*	1	88*
OC[C@@H]1CN(Cc2ccccc2)C[C@H](n2cnc3c(NC4CC4)ncnc32)O1	·	·	·	·	2	13	·
CC(OC(=O)c1ccc(NC(=O)CC#N)cc1)C(=O)Nc1nc(-c2ccccc2)cs1 (stereo unspecified)	-42	53*	-26	-55	4	-10	-18
C=CCOc1c(Br)cc(C2C3=C(CCCC3=O)N(C)C3=C2C(=O)CCC3)cc1OCC	-2	39*	4	9	-3	-12	5
C#CCN1C=CC(=O)[C@@H](OC(=O)Nc2ccc(C)cc2)[C@H]1c1ccccc1Br	2	·	1	2	-1	-5	·
COc1ccc(S(=O)(=O)N2CCOCC2)cc1NC(=O)COC(=O)CC1CC2CCC1C2 (stereo unspecified)	3	21	4	8	-3	-7	·
C=C1CCC[C@]2(C)C[C@H]3OC(=O)C(CNC(C)CC)[C@H]3CC12 (stereo partly specified)	11	1	10	3	1	0	·
N#C/C(=C\c1ccc(O)c(O)c1)C(=O)c1ccc(O)c(O)c1	38*	93*	54*	79*	-1	10	85*
O=C(CCOc1ccccc1)Nc1ccnn1C1CCN(Cc2ccc(CO)o2)CC1	0	43*	4	6	-2	2	7
O=C(NCc1ccco1)c1cccc2c1C(=O)c1ccc(/C=C/c3ccccc3)cc1S2(=O)=O	1	39*	3	4	0	-31	32*
COc1cccc(CN(C)C(=O)COc2ccc(C(=O)c3ccc(Cl)cc3)cc2)c1OC	-2	28*	2	5	-1	6	·
CC(C)=CCC/C(C)=C/CNC(=O)CC1C[C@H](C(=O)N2CCOCC2)[C@@]2(C)c3[nH]c4ccccc4c3CCN2C1=O (stereo partly specified)	2	7	7	9	-3	-4	·
Cc1ccc(/C=C2/SC(=S)N(C3CCCCC3)C2=O)o1	-3	37*	-1	11	2	-26	11
COc1ccc(COC(=O)c2cc([N+](=O)[O-])ccc2N2CCOCC2)cc1F	2	43*	-1	-2	-5	-5	8
O=C(Nc1nc(-c2ccco2)c(-c2ccco2)s1)c1c(F)cccc1Cl	8	48*	0	24	5	-30	16
O=C(O)c1cccc(Cn2c(Cl)c(/C=N/NC(=O)c3ccccc3)sc2=O)c1	3	8	4	0	-4	1	·
COc1cccc(OC)c1-c1nn2c(-c3cc(-c4ccccc4)n[nH]3)nnc2s1	-2	37*	0	42*	-5	1	46*
O=S1(=O)CC(N2CCC(Cc3ccccc3)CC2)CN1C1CCCC1 (stereo unspecified)	·	·	·	·	-4	-9	·
O=C(c1cc2cc(Cl)ccc2[nH]1)N1CCN(c2ccccn2)CC1	6	0	2	8	-3	1	·
CC(=O)c1cccc(OCc2cc(C(=O)N3CCSCC3)no2)c1	1	-4	2	2	0	-2	·
COc1ccccc1CN1C[C@@H]2C[C@@H](c3ccc(C)cc3)N3CCC[C@@]23C1=O	0	0	-1	-6	0	3	·
Cc1ccc(NC(=O)c2cc(C)n(-c3cccc(C)c3)c2C)cc1	5	71*	0	-5	-2	-4	77*
Cc1cc(SCC(=O)c2ccc(O)c(O)c2)nc2ccccc12	13	42*	2	31*	-2	6	94*
COc1ccc(OC)c(S(=O)(=O)n2ccnc2C(C)C)c1	5	12	2	1	-2	3	·
Cc1ccc(NS(=O)(=O)c2ccc(-c3cnc(C4CC4)o3)cc2)c(C)c1	14	53*	2	4	0	-1	46*
SMILES	PAFAH1B3 FP inh	pPAFAH FP inh	PAFAH1B2 inh	PAFAH2 inh	Rin1-Abl PPI inh	E coli Lon inh	pPAFAH FP conf
O=C(CCN1C(=O)/C(=C/c2ccco2)SC1=S)Nc1ccc(C(=O)O)c(O)c1	10	40*	6	7	7	-27	18
O=C(COC(=O)c1cc(S(=O)(=O)N2CCOCC2)ccc1Cl)Nc1ccc(Cl)cn1	·	·	·	·	4	-13	·
CCN(C1CCCCC1)S(=O)(=O)c1ccc(S(=O)(=O)NCc2ccncc2)cc1	-2	0	15	-1	4	-10	·
COCCNC(=O)C1(C)CCCN(Cc2ccc(Cl)c(Cl)c2)C1 (stereo unspecified)	·	·	·	·	-1	-7	·
COc1ccc(CNC(=O)CN(C(=O)c2snc(C(N)=O)c2N)c2ccccc2F)cc1	5	5	-3	9	1	2	·
COc1cc(C(=O)O/N=C(\N)Cc2ccc([N+](=O)[O-])cc2)cc(OC)c1OC	·	8	·	·	-1	0	·
Oc1cccc(C=NCc2ccccc2)c1O	22	57*	6	9	5	21	5
Cc1cc(-c2ccccc2)n(-c2ccc(C(=O)N3CCN(c4ncccn4)CC3)cc2)n1	8	36*	-2	-3	1	-4	22
OCC(O)/C=N/Nc1nc(Nc2ccccc2)nc(Nc2ccccc2)n1 (stereo unspecified)	0	39*	-4	1	4	-7	20
COc1ccccc1C(=O)CN1C(=O)NC2(CCc3ccccc32)C1=O (stereo unspecified)	2	8	0	9	-2	-13	·
Cc1ccc(NC(=O)COC(=O)c2ccnn2C)cc1	3	7	0	28	1	-10	·
CC(C)n1nnc(-c2ccc(OCc3ccccc3F)cc2)n1	-6	8	-1	0	1	-5	·
Oc1ccc(Nc2nc(-c3ccccc3)nc3ccccc23)cc1	17	21	-3	3	1	-5	·
CCCC1=Nc2cc(C(=O)NCCCN3CCN(C)CC3)ccc2Sc2ccccc21	6	34*	3	-4	1	-6	6
O=C1OCc2ccc([N+](=O)[O-])cc21	12	·	1	-5	-2	2	·
CCCC(=O)NC(c1cccs1)c1cc([N+](=O)[O-])c2cccnc2c1O (stereo unspecified)	11	68*	2	14	3	0	73*
CCCn1cc(S(=O)(=O)c2ccc(OC)cc2)c(=O)c2cc(OC)ccc21	4	-2	1	0	2	-12	·
Cc1c(N=Nc2ccc(O)cc2)c(=O)n(-c2ccccc2)n1C	4	2	6	2	0	3	·
Cc1ccsc1C(=O)OCc1nc2ccsc2c(=O)[nH]1	5	6	1	-1	1	-3	·

Screening results deposited in PubChem by The Scripps Research Institute Molecular Screening Center.
